The values that follow come from PubChem BioAssay (NCI).

This is part of a sample that, as a whole, favours compounds with a hit. Of some 83,000 tested, about 20% had one in any assay.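 Each cell line was grown in a 96-well plate and treated with one concentration of compound for 48 hours. Values below 10 were considered active.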 A number with no mark means an inactive call. The source made the active and inactive calls.

What all share (assay): NCI-60 one-dose screen, 48 h (100 = growth as untreated, 0 = no growth, -100 = all killed)
One experiment relates to DU-145 prostate. The following applies: 10 µM unless noted.
A further experiment relates to MALME-3M melanoma. The note with it: 10 µM unless noted.
The test system of a further experiment is MDA-MB-231 breast. The following applies: 10 µM unless noted.
The next experiment has as its system RXF 393 renal. The note with it: 10 µM unless noted.
A further experiment deals with SF-268 CNS. The following applies: 10 µM unless noted.
The subject of another experiment is SF-295 CNS. The note with it: 10 µM unless noted.
For the next experiment, the system named is SF-539 CNS. The note with it: 10 µM unless noted.
For the next experiment, the system named is UACC-257 melanoma. The note with it: 10 µM.
For the next experiment, the system named is M14 melanoma. The note with it: 10 µM unless noted.
The next experiment deals with K-562 leukemia. The note with it: 10 µM unless noted.

As to `CNC(=O)c1cc(Oc2ccc3nc(NC(=O)c4cccc(C(F)(F)F)c4)sc3c2)ccn1`, the growth in the experiment with DU-145 prostate is 101%; with MALME-3M melanoma, 97.2%; in the experiment on MDA-MB-231 breast it was 104%; in the experiment with RXF 393 renal, 106%; in the experiment with SF-268 CNS it was 98%; in the experiment with SF-295 CNS, 92.6%. Moreover, the growth in the experiment with SF-539 CNS was 99.4%; with UACC-257 melanoma, 104%; in the experiment with M14 melanoma, 96.6%.
`Cc1ccc(C2CC(c3ccc(Nc4nc(NCCO)nc(Nc5ccc(Cl)cc5)n4)cc3)=Nc3c(N)nc(N)nc3N2)cc1` (centres undefined): the growth with DU-145 prostate is -90.7% (active); in the experiment with K-562 leukemia, -53.5% (active); in the experiment on MALME-3M melanoma, 95.6%; in the experiment on MDA-MB-231 breast, -74.3% (active); in the experiment on SF-268 CNS, -46.7% (active); with SF-295 CNS, 28.9%. Moreover, the growth in the experiment with SF-539 CNS was -20.3% (active); in the experiment on UACC-257 melanoma, 113%; in the experiment on M14 melanoma, 2.15% (active).
For `N#Cc1ccc(S(=O)(=O)Nc2ccc(-c3cnc(N)[nH]3)cc2)cc1`, the growth with DU-145 prostate is 107%; in the experiment on MALME-3M melanoma, 98%; in the experiment with MDA-MB-231 breast, 100%; with RXF 393 renal, 102%; in the experiment on SF-268 CNS it was 105%; in the experiment on SF-295 CNS it was 96.9%. Besides, the growth with SF-539 CNS is 98.7%; in the experiment with UACC-257 melanoma, 98.2%; in the experiment with M14 melanoma, 99.9%.
Consider `C=C1C(=O)O[C@@H]2/C=C(/C)C3=CC(=O)[C@@](C)(C[C@H](OC(=O)/C(C)=C\C)[C@@H]12)O3`, for which the growth is 8.26% (active) with DU-145 prostate; -22.9% (active) in the experiment on MALME-3M melanoma; -16.8% (active) in the experiment on MDA-MB-231 breast; -65% (active) in the experiment on RXF 393 renal; 30.2% in the experiment on SF-268 CNS; 55.9% with SF-295 CNS. In addition, the growth in the experiment with SF-539 CNS is -19.4% (active); with UACC-257 melanoma, -36.2% (active); in the experiment on M14 melanoma, -27.6% (active).
As to `CS(=O)(=O)c1nccc(-c2c(-c3ccc(F)c(OCCc4ccc(F)cc4)c3)nc3sccn23)n1`, the growth was -91.6% (active) with DU-145 prostate; 91.7% with MALME-3M melanoma; 1.19% (active) in the experiment on MDA-MB-231 breast; 77.7% in the experiment on RXF 393 renal; 82.8% in the experiment with SF-268 CNS; 89% in the experiment with SF-295 CNS. For the same compound, the growth in the experiment on SF-539 CNS was 76.3%; with UACC-257 melanoma, -81.4% (active); in the experiment on M14 melanoma it was 83.9%.
`CS(=O)(=O)c1nccc(-c2c(-c3ccc(F)c(OCc4ccc(F)cc4)c3)nc3sccn23)n1`: the growth in the experiment on DU-145 prostate is -96.4% (active); in the experiment with MALME-3M melanoma, 111%; in the experiment with MDA-MB-231 breast it was 79.9%; in the experiment on RXF 393 renal, 84.2%; with SF-268 CNS, 96.1%; with SF-295 CNS, 96.9%. For the same compound, the growth with SF-539 CNS is 90.1%; in the experiment on UACC-257 melanoma, -56.9% (active); in the experiment with M14 melanoma, 81.3%.
`COc1cnc2c(c1)C(=O)c1c-2n(CCCn2ccnc2)c(=O)c2cc(OC)c(OC)cc12`: the growth is -2.47% (active) in the experiment with DU-145 prostate; -51.4% (active) in the experiment with MALME-3M melanoma; -0.696% (active) in the experiment on MDA-MB-231 breast; -10.5% (active) in the experiment with RXF 393 renal; 29.2% in the experiment with SF-268 CNS; -20.5% (active) in the experiment with SF-295 CNS. The values for the growth with SF-539 CNS and in the experiment on M14 melanoma were -35.2% (active) and -86.5% (active), respectively.
Turning to `CCNCCCn1c2c(c3cc(OC)c(OC)cc3c1=O)C(=O)c1cc(OC)cnc1-2`, the growth in the experiment on DU-145 prostate is 19.6%; with MALME-3M melanoma it was 62.9%; with MDA-MB-231 breast it was 16.3%; in the experiment on RXF 393 renal, 13.6%; in the experiment on SF-268 CNS, 39.5%; in the experiment with SF-295 CNS, 14.8%. Moreover, the values for the growth in the experiment with SF-539 CNS and in the experiment on M14 melanoma were -7.15% (active) and 13.9%, respectively.
For the compound `Cn1cc(-c2nn3c(=O)cc(-c4ccccc4)nc3s2)c2cc(F)ccc21`, the growth was 66.6% in the experiment on DU-145 prostate; 22.7% in the experiment on MALME-3M melanoma; 58.3% in the experiment on MDA-MB-231 breast; 45.9% in the experiment with RXF 393 renal; 78.4% in the experiment on SF-268 CNS; 34.7% in the experiment with SF-295 CNS. Moreover, the growth in the experiment on SF-539 CNS is 49.9%; in the experiment with M14 melanoma, 46.6%.
In the case of `O=c1cc(-c2ccccc2)nc2sc(-c3c[nH]c4ccc(Br)cc34)nn12`, the growth was 103% in the experiment with DU-145 prostate; 104% in the experiment with MALME-3M melanoma; 89.8% in the experiment with MDA-MB-231 breast; 104% in the experiment on RXF 393 renal; 102% in the experiment on SF-268 CNS; 99.8% in the experiment with SF-295 CNS. Moreover, the growth was 96.3% with SF-539 CNS and 105% in the experiment with M14 melanoma.
For the compound `O=c1cc(-c2ccccc2)nc2sc(-c3c[nH]c4ccc(F)cc34)nn12`, the growth in the experiment with DU-145 prostate was 63.3%; in the experiment on MALME-3M melanoma it was 21.9%; with MDA-MB-231 breast it was 51.8%; with RXF 393 renal, 40.5%; in the experiment on SF-268 CNS, 82.9%; in the experiment with SF-295 CNS it was 82.9%. Also, the growth in the experiment with SF-539 CNS was 68%; in the experiment on M14 melanoma, 63.5%.
As for `C=CCn1c(SCC(=O)Nc2cccc(C(=O)/C=C/c3ccc(Br)cc3)c2)nc2ccccc2c1=O`, the growth in the experiment with DU-145 prostate was 95.7%; with MALME-3M melanoma it was 72.7%; in the experiment on MDA-MB-231 breast it was 81.2%; in the experiment with RXF 393 renal, 71.1%; with SF-268 CNS it was 90.3%; with SF-295 CNS, 91.4%. Also, the growth in the experiment on SF-539 CNS is 66.6%; with UACC-257 melanoma it was 105%; in the experiment on M14 melanoma it was 85.4%.
Consider `Cn1cc(-c2nn3cc(-c4cccnc4)nc3s2)c2ccccc21`, for which the growth with DU-145 prostate is 58.3%; in the experiment on MALME-3M melanoma it was 22.5%; in the experiment with MDA-MB-231 breast it was 31.7%; in the experiment on RXF 393 renal, 54.3%; in the experiment on SF-268 CNS, 66.7%; with SF-295 CNS it was 40.7%. In addition, the values for the growth in the experiment with SF-539 CNS and with M14 melanoma were 26.5% and 14.5%, respectively.
For the compound `Cc1cc(=O)n2nc(-c3c[nH]c4ccccc34)sc2n1`, the growth in the experiment on DU-145 prostate is 107%; in the experiment with MALME-3M melanoma, 85%; in the experiment on MDA-MB-231 breast, 90.6%; in the experiment on RXF 393 renal, 105%; in the experiment on SF-268 CNS it was 102%; in the experiment on SF-295 CNS, 103%. For the same compound, the values for the growth with SF-539 CNS and in the experiment with M14 melanoma were 92.7% and 107%, respectively.
